Measurements: PubChem BioAssay (EPA / NIEHS)
Records with an inconclusive call do not appear. Where a structure was tested more than once in an assay, its records may differ in their call. The source made the active and inactive calls. The calls were made as follows, unless noted: active = hit-call score of the fitted dose curve at least 0.9, where 1 is the maximum; inactive = score below 0.9.

Tests used:
[1] = target: human Retinoid X Receptor beta (RXRb), RXRB (gene 6257) (UniProt P28702); experiment: ATG_RXRb_TRANS: Attagene TRANS-FACTORIAL HepG2 Assay for human Retinoid X Receptor beta (RXRb) (AID 2283013; active = hit-call score of the fitted dose curve at least 0.9, where 1 is the maximum)
How it was run: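 Chimeric receptor-Gal4 activity was assessed in transiently transfected human HepG2 cells after 24 h exposure. Transcripts from GAL4-UAS reporters were quantified by fluorescent RT-PCR and capillary electrophoresis, with DMSO as negative control and baseline.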

[2] = target: human Vitamin D Receptor (VDR), VDR (gene 7421) (UniProt P11473); experiment: ATG_VDR_TRANS: Attagene TRANS-FACTORIAL HepG2 Assay for human Vitamin D Receptor (VDR) (AID 2283022; active = hit-call score of the fitted dose curve at least 0.9, where 1 is the maximum)
How it was run: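 Multiplexed TRANS reporter in HepG2; 24 h treatment; reporter mRNA by RT-PCR plus capillary electrophoresis; upregulation scored relative to DMSO.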

[3] = target: human Thyroid Receptor alpha (THRa1), THRA (gene 7067) (UniProt P10827); experiment: ATG_THRa1_TRANS: Attagene TRANS-FACTORIAL HepG2 Assay for human Thyroid Receptor alpha (THRa1) (AID 2283014; active = hit-call score of the fitted dose curve at least 0.9, where 1 is the maximum)
How it was run: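 Measured here is mRNA from a GAL4-UAS reporter in transfected HepG2 cells carrying a Gal4-fused receptor, 24 h post-dose. DMSO served as negative control and baseline.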

[4] = read-out: E-selectin (Homo sapiens) (UniProt P16581); experiment: BSK_3C_Eselectin: BioMAP Diversity Plus: 3C Assay for Eselectin Biomarker Activity (AID 2283015); details: primary human endothelial cells (HUVEC); actives raise or lower the signal;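 also: cell surface E-selectin protein quantified by ELISA 24 h after dosing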
How it was run: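 Endpoint derived by bidirectional fitting against DMSO vehicle; signal is ELISA-detected E-selectin from primary HUVEC at 24 h post-dosing, with parallel SRB staining (0.1% SRB, 560 nm) flagging cytotoxicity.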

[5] = read-out: Interleukin-1 alpha (IL1a), IL1A (gene 3552); experiment: BSK_BE3C_IL1a: BioMAP Diversity Plus: BE3C Assay for Interleukin-1 alpha (IL1a) Biomarker Activity (AID 2283016); details: primary human bronchial epithelial cells; actives raise or lower the signal
How it was run: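 Signal from IL-1a ELISA, taken 24 h after chemical dosing of human bronchial epithelial cells, is compared with DMSO as baseline using bidirectional curve fitting.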

[6] = read-out: Monocyte Chemoattractant Protein-1 (MCP1), CCL2 (gene 6347); experiment: BSK_3C_MCP1: BioMAP Diversity Plus: 3C Assay for Monocyte Chemoattractant Protein-1 (MCP1) Biomarker Activity (AID 2283017); details: primary human endothelial cells (HUVEC); actives raise or lower the signal
How it was run: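 Using human vascular primary endothelium, researchers measured MCP-1 by ELISA 24 h after treatment, with DMSO serving as negative control for bidirectional fitting.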

[7] = read-out: Monocyte Chemoattractant Protein-1 (MCP1), CCL2 (gene 6347); experiment: BSK_4H_MCP1: BioMAP Diversity Plus: 4H Assay for Monocyte Chemoattractant Protein-1 (MCP1) Biomarker Activity (AID 2283018); details: primary human endothelial cells (HUVEC); actives raise or lower the signal
How it was run: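 Endothelial cells from umbilical vein were treated with test chemical, then after 24 h MCP-1 levels were quantified by ELISA; endpoint values came from bidirectional fitting with DMSO as baseline of activity.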

[8] = read-out: Human Leukocyte Antigen - DR isotype (HLADR), HLA-DRA (gene 3122); experiment: BSK_3C_HLADR: BioMAP Diversity Plus: 3C Assay for Human Leukocyte Antigen - DR isotype (HLADR) Biomarker Activity (AID 2283019); details: primary human endothelial cells (HUVEC); actives raise or lower the signal
How it was run: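 Compound added to primary HUVEC cultures, 24 h incubation, then HLA-DR determined by ELISA; endpoint derived by bidirectional fitting relative to DMSO negative control.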

[9] = read-out: Interleukin-8 (IL8), CXCL8 (gene 3576); experiment: BSK_3C_IL8: BioMAP Diversity Plus: 3C Assay for Interleukin-8 (IL8) Biomarker Activity (AID 2283020); details: primary human endothelial cells (HUVEC); actives raise or lower the signal
How it was run: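 Endothelial primary cells of human umbilical vein origin are dosed with chemical; after 24 h the IL-8 biomarker is measured by ELISA, and concentration–response is fitted in both directions versus DMSO.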

[10] = read-out: Monokine induced gamma interferon (MIG), CXCL9 (gene 4283); experiment: BSK_3C_MIG: BioMAP Diversity Plus: 3C Assay for Monokine induced gamma interferon (MIG) Biomarker Activity (AID 2283021); details: primary human endothelial cells (HUVEC); actives raise or lower the signal
How it was run: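 Endothelial primary cells (human umbilical vein) are dosed with test chemical in the 3C system. MIG levels are measured by ELISA at 24 h and fitted in both directions relative to DMSO.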

[11] = BSK_3C_SRB: Viability Assessment in the BioMAP Diversity Plus: 3C Assay (AID 2283023); details: primary human endothelial cells (HUVEC);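 also: fitted both ways against DMSO so a hit may be signal rise or drop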
How it was run: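 Overt cytotoxicity is gauged in parallel confluent HUVEC cultures by SRB total-protein staining at the time of biomarker measurement, 24 h after dosing. Gain or loss of signal is fitted versus DMSO.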

[12] = read-out: Matrix Metallopeptidase 1 (MMP1), MMP1 (gene 4312); experiment: BSK_BE3C_MMP1: BioMAP Diversity Plus: BE3C Assay for Matrix Metallopeptidase 1 (MMP1) Biomarker Activity (AID 2283024); details: primary human bronchial epithelial cells; actives raise or lower the signal
How it was run: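 MMP1 signal, measured by ELISA after a 24 h chemical exposure of human primary bronchial epithelial cells, is analysed with bidirectional fitting using DMSO as negative control.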

[13] = BSK_3C_Vis: BioMAP Diversity Plus: 3C Assay for Morphology Visualization (AID 2283025); details: primary human endothelial cells (HUVEC);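 also: fitted both ways so gain or loss versus DMSO counts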
How it was run: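 Morphology read by light microscopy serves as a background control for the multiplexed 3C assay in human umbilical vein endothelial cells, taken 24 h after dosing, with DMSO as the negative control and bidirectional curve fitting.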

[14] = read-out: Pselectin, SELP (gene 6403); experiment: BSK_4H_Pselectin: BioMAP Diversity Plus: 4H Assay for Pselectin Biomarker Activity (AID 2283026); details: primary human endothelial cells (HUVEC); actives raise or lower the signal
How it was run: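 Endothelial primary cells (human umbilical vein) are dosed, incubated 24 h, and assayed for surface P-selectin by ELISA; responses in either direction are fitted relative to the DMSO negative control.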

[15] = BSK_4H_SRB: Viability Assessment in the BioMAP Diversity Plus: 4H Assay (AID 2283027); details: primary human endothelial cells (HUVEC);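 also: cells exposed to compound for 24 h before staining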;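 as to AC50: curves fitted both ways versus DMSO so AC50 may be loss or gain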
How it was run: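 HUVEC, 24 h post-dose; 10% TCA fix, 0.1% SRB stain, A560 nm. Total protein = overt cytotoxicity, parallel to biomarker read. Bidirectional fit vs DMSO baseline.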

[16] = BSK_BE3C_SRB: Viability Assessment in the BioMAP Diversity Plus: BE3C Assay (AID 2283028); details: primary human bronchial epithelial cells;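 as to AC50: fitted both ways so AC50 may mark signal gain or loss versus DMSO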
How it was run: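 SRB total-protein staining (0.1%, after TCA fixation) of chemically dosed human bronchial epithelial primary cells at 24 h; DMSO serves as the negative control for bidirectional curve fitting.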

[17] = read-out: Thrombomodulin, THBD (gene 7056); experiment: BSK_3C_Thrombomodulin: BioMAP Diversity Plus: 3C Assay for Thrombomodulin Biomarker Activity (AID 2283029); details: primary human endothelial cells (HUVEC); actives raise or lower the signal
How it was run: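 Endothelial cells from umbilical vein are dosed with test chemical and incubated 24 h. Thrombomodulin is then quantified by ELISA, with DMSO serving as negative control and activity baseline.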

[18] = read-out: Urokinase-type plasminogen activator receptor (uPAR), PLAUR (gene 5329); experiment: BSK_4H_uPAR: BioMAP Diversity Plus: 4H Assay for Urokinase-type plasminogen activator receptor (uPAR) Biomarker Activity (AID 2283030); details: primary human endothelial cells (HUVEC); actives raise or lower the signal
How it was run: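 Endpoint derived via bidirectional curve fitting against DMSO baseline; readout was ELISA detection of uPAR on umbilical vein endothelial cells at 24 h post-treatment, with SRB-stained parallel cultures assessing cytotoxicity.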

[19] = read-out: Vascular endothelial growth factor receptor 2 (Homo sapiens) (UniProt P35968); experiment: BSK_4H_VEGFRII: BioMAP Diversity Plus: 4H Assay for Vascular endothelial growth factor receptor 2 (VEGFR2) Biomarker Activity (AID 2283031); details: primary human endothelial cells (HUVEC); actives raise or lower the signal
How it was run: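 In this multiplexed HUVEC system, biomarker ELISA was performed after 24 h chemical exposure. Parallel SRB staining (TCA fixation, 560 nm) tracked cytotoxicity; DMSO served as baseline.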

Measured: AC50

Sequence of E-selectin (Homo sapiens) (P16581 whole entry, looked up): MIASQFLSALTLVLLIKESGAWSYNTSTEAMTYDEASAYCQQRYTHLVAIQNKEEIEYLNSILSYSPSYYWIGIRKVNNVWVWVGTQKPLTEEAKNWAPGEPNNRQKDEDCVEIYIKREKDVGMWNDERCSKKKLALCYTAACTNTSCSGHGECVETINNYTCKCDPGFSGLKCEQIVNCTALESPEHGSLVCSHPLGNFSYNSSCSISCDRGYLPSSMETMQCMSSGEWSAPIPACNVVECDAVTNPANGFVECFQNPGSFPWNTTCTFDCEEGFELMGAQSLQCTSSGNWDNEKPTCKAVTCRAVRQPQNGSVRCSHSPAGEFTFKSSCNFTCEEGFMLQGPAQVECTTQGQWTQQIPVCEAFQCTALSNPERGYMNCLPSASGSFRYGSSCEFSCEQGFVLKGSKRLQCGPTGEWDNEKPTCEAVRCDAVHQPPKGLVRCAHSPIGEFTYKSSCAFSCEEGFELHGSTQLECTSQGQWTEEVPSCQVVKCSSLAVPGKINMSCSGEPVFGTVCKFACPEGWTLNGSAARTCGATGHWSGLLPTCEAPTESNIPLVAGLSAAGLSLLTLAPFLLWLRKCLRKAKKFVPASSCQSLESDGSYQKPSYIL
Sequence of human Vitamin D Receptor (VDR), VDR (gene 7421) (P11473 whole entry, looked up): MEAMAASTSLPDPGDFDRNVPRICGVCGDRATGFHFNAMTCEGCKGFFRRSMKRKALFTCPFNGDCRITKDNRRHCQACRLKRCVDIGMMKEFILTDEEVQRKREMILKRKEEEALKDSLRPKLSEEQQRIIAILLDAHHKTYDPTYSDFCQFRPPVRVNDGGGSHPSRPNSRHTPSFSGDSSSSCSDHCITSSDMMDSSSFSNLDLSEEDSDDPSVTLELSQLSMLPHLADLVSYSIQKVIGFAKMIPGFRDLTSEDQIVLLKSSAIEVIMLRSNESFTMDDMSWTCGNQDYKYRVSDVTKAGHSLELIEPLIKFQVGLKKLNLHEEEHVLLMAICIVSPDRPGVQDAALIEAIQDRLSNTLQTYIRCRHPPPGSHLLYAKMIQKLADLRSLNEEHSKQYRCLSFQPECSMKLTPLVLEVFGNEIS
Sequence of human Retinoid X Receptor beta (RXRb), RXRB (gene 6257) (P28702 whole entry, looked up, the tested form may be a part): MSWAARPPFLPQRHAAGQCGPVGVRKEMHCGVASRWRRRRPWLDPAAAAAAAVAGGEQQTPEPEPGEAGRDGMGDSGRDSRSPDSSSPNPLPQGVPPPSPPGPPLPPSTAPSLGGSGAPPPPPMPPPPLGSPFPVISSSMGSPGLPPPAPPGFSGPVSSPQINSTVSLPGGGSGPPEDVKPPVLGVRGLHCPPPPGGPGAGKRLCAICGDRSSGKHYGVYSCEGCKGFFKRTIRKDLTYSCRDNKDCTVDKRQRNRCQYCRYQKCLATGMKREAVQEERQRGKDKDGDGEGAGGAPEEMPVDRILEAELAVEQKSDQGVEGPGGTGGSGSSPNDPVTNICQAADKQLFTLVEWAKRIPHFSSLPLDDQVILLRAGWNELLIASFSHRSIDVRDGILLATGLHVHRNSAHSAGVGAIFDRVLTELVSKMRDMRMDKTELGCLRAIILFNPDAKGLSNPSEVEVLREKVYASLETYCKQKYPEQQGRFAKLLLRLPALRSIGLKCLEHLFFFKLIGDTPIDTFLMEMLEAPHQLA
Sequence of human Thyroid Receptor alpha (THRa1), THRA (gene 7067) (P10827 whole entry, looked up, the tested form may be a part): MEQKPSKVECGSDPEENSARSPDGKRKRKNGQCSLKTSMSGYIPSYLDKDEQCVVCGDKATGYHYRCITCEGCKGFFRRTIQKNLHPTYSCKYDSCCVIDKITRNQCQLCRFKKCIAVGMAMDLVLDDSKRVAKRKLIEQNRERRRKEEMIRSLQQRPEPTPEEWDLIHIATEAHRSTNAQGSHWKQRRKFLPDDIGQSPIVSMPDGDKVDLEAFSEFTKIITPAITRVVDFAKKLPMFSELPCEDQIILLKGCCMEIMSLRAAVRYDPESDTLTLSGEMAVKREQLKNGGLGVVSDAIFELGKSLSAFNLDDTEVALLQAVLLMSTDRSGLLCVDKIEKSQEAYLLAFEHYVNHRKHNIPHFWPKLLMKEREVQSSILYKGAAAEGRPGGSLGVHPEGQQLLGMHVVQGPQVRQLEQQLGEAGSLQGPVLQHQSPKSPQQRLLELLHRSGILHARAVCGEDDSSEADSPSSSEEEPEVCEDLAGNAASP

CCO[Si](C)(C)OCC
inactive: [1] | [2]

Cc1ccc(N=Nc2c(O)ccc3ccccc23)c(C)c1
inactive: [1] | [3] | [4] | [5] | [6] | [7] | [9] | [10] | [11] | [12] | [14] | [15] | [16] | [17] | [18] | [19]
active: [8] 14.8 µM | [13] 19.9 µM

Cc1cc(Cc2cc(C)cc(C(C)(C)C)c2O)c(O)c(C(C)(C)C)c1
inactive: [1] | [3] | [2]

COc1ccc(C#N)cc1
inactive: [2]

CCCCCCCCCCCCCCC
inactive: [1] | [4] | [5] | [6] | [7] | [8] | [9] | [10] | [11] | [12] | [13] | [14] | [15] | [16] | [17] | [18] | [19]

O=C1NS(=O)(=O)c2ccccc21
active: [14] 5.01 µM
inactive: [1] | [4] | [5] | [6] | [7] | [8] | [9] | [10] | [11] | [12] | [13] | [14] | [15] | [16] | [17] | [18] | [19]

O=C(CCCN1CCC(O)(c2ccc(Cl)cc2)CC1)c1ccc(F)cc1
active: [9] 9.25 µM | [11] 17.4 µM | [13] 9.8 µM | [15] 9.78 µM | [18] 10.9 µM
inactive: [1] | [3] | [4] | [5] | [6] | [7] | [8] | [10] | [12] | [14] | [16] | [17] | [19]

CCC1CO1 (stereo not given)
inactive: [1] | [3] | [2]

c1cc2cccc3c4cccc5cccc(c(c1)c23)c54
inactive: [1] | [3] | [2]

CCCCc1ccc2ccccc2c1S(=O)(=O)O
active: [1] 77.1 µM
inactive: [2]

CCCCCCCCCCCCOS(=O)(=O)O
active: [16] 32.6 µM
inactive: [4] | [5] | [6] | [7] | [8] | [9] | [10] | [12] | [13] | [14] | [15] | [17] | [18] | [19]

COC(=O)C(F)(F)C(F)(F)C(F)(F)C(F)(F)C(F)(F)F
inactive: [2]

CCOC(C)=O
inactive: [1] | [3] | [2]
active: [1] 26.6 µM

COc1cc(OC)nc(NC(=O)NS(=O)(=O)Nc2ccccc2C(=O)N(C)C)n1
inactive: [4] | [5] | [6] | [7] | [8] | [9] | [10] | [11] | [12] | [13] | [14] | [15] | [16] | [17] | [18] | [19]

FC(F)(F)N1C(F)(F)C(F)(F)OC(F)(F)C1(F)F
inactive: [1] | [3]

CCO[Si](CCC1CCC2OC2C1)(OCC)OCC (stereo not given)
inactive: [2]

C=CC(=C)CC/C=C(\C)CCC=C(C)C
inactive: [4] | [5] | [6] | [7] | [8] | [9] | [10] | [11] | [13] | [14] | [15] | [16] | [17] | [18] | [19]
active: [12] 0.00695 µM

CC(C)c1c(C(=O)Nc2ccccc2)c(-c2ccccc2)c(-c2ccc(F)cc2)n1CC[C@@H](O)C[C@@H](O)CC(=O)O
inactive: [2]

CCCCCCC(C)(C)C(=O)O
inactive: [1] | [3]

c1cc[nH]c1
inactive: [1]

CCCCCCCCCCCCCCCC(=O)OC
inactive: [3] | [2]

C=C(c1ccc(C(=O)O)cc1)c1cc2c(cc1C)C(C)(C)CCC2(C)C
inactive: [3] | [2]

FC(F)(F)C(F)(F)C(F)(F)Br
inactive: [1] | [3]
